In the supplement of paper PMC8975748:
Structures can show the parent of a compound that is named as a salt. ± gives the standard deviation of the averaged measurements.

Key:
[1] = system: Saccharomyces cerevisiae BY4741 SeMeCo community; test: mean cell size (pixel area) (pixels); higher = larger cells; conditions: 10 µM; 24 h; SM minimal medium
In short: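 Mean cell pixel area per well was determined by automated confocal microscopy with Harmony analysis of paraformaldehyde-fixed cells. The cells, a Saccharomyces cerevisiae BY4741 community of four plasmids that each complement one auxotrophy and carry a fluorescent marker, were incubated for 24 h with drug at a final 10 µM in SM medium in 384-well plates. Numbers are averaged over 3 replicates. Same SeMeCo high-content imaging drug screen: Selleck FDA-approved drugs at 10 µM, 24 h in SM medium, 384-well plates, 3 replicates.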

[2] = system: Saccharomyces cerevisiae BY4741 SeMeCo community; test: z-score of prototroph abundance vs DMSO median; higher = larger share of this subpopulation than in DMSO controls; conditions: 10 µM; 24 h; SM minimal medium; subpopulation (auxotrophy): Prototroph
In short: (§1)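 A Saccharomyces cerevisiae BY4741 community carried four plasmids, each restoring one auxotrophy and encoding a distinct fluorescent protein. It was pre-grown overnight to OD600 1.0, diluted to 0.3, and 70 µl was added to 384-well plates acoustically predosed with library drugs (10 µM final), then grown 24 h in minimal SM medium. Cells were paraformaldehyde-fixed and imaged by automated confocal microscopy, with single-auxotroph fluorescent strains setting thresholds and autofluorescence correction. Each subpopulation's abundance was scored as a z-score against the vehicle-well median.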

[3] = system: Saccharomyces cerevisiae BY4741 SeMeCo community; test: z-score of subpopulation abundance vs DMSO median, subpopulation auxotrophic for M; higher = larger share of this subpopulation than in DMSO controls; conditions: 10 µM; 24 h; SM minimal medium; subpopulation (auxotrophy): M
In short: as §1

[4] = system: Saccharomyces cerevisiae BY4741 SeMeCo community; test: z-score of subpopulation abundance vs DMSO median, subpopulation auxotrophic for U; higher = larger share of this subpopulation than in DMSO controls; conditions: 10 µM; 24 h; SM minimal medium; subpopulation (auxotrophy): U
In short: as §1

[5] = system: Saccharomyces cerevisiae BY4741 SeMeCo community; test: z-score of subpopulation abundance vs DMSO median, subpopulation auxotrophic for H; higher = larger share of this subpopulation than in DMSO controls; conditions: 10 µM; 24 h; SM minimal medium; subpopulation (auxotrophy): H
In short: as §1

[6] = system: Saccharomyces cerevisiae BY4741 SeMeCo community; test: z-score of subpopulation abundance vs DMSO median, subpopulation auxotrophic for LU; higher = larger share of this subpopulation than in DMSO controls; conditions: 10 µM; 24 h; SM minimal medium; subpopulation (auxotrophy): LU
In short: as §1

[7] = system: Saccharomyces cerevisiae BY4741 SeMeCo community; test: z-score of subpopulation abundance vs DMSO median, subpopulation auxotrophic for LM; higher = larger share of this subpopulation than in DMSO controls; conditions: 10 µM; 24 h; SM minimal medium; subpopulation (auxotrophy): LM
In short: as §1

[8] = system: Saccharomyces cerevisiae BY4741 SeMeCo community; test: z-score of subpopulation abundance vs DMSO median, subpopulation auxotrophic for HM; higher = larger share of this subpopulation than in DMSO controls; conditions: 10 µM; 24 h; SM minimal medium; subpopulation (auxotrophy): HM
In short: as §1

[9] = system: Saccharomyces cerevisiae BY4741 SeMeCo community; test: z-score of subpopulation abundance vs DMSO median, subpopulation auxotrophic for HU; higher = larger share of this subpopulation than in DMSO controls; conditions: 10 µM; 24 h; SM minimal medium; subpopulation (auxotrophy): HU
In short: as §1

[10] = system: Saccharomyces cerevisiae BY4741 SeMeCo community; test: z-score of subpopulation abundance vs DMSO median, subpopulation auxotrophic for UM; higher = larger share of this subpopulation than in DMSO controls; conditions: 10 µM; 24 h; SM minimal medium; subpopulation (auxotrophy): UM
In short: as §1

[11] = system: Saccharomyces cerevisiae BY4741 SeMeCo community; test: z-score of subpopulation abundance vs DMSO median, subpopulation auxotrophic for HL; higher = larger share of this subpopulation than in DMSO controls; conditions: 10 µM; 24 h; SM minimal medium; subpopulation (auxotrophy): HL
In short: as §1

[12] = system: Saccharomyces cerevisiae BY4741 SeMeCo community; test: z-score of subpopulation abundance vs DMSO median, subpopulation auxotrophic for HLU; higher = larger share of this subpopulation than in DMSO controls; conditions: 10 µM; 24 h; SM minimal medium; subpopulation (auxotrophy): HLU
In short: as §1

[13] = system: Saccharomyces cerevisiae BY4741 SeMeCo community; test: z-score of subpopulation abundance vs DMSO median, subpopulation auxotrophic for HLM; higher = larger share of this subpopulation than in DMSO controls; conditions: 10 µM; 24 h; SM minimal medium; subpopulation (auxotrophy): HLM
In short: as §1

[14] = system: Saccharomyces cerevisiae BY4741 SeMeCo community; test: z-score of subpopulation abundance vs DMSO median, subpopulation auxotrophic for HUM; higher = larger share of this subpopulation than in DMSO controls; conditions: 10 µM; 24 h; SM minimal medium; subpopulation (auxotrophy): HUM
In short: as §1

[15] = system: Saccharomyces cerevisiae BY4741 SeMeCo community; test: z-score of subpopulation abundance vs DMSO median, subpopulation auxotrophic for LUM; higher = larger share of this subpopulation than in DMSO controls; conditions: 10 µM; 24 h; SM minimal medium; subpopulation (auxotrophy): LUM
In short: as §1

[16] = system: Saccharomyces cerevisiae BY4741 SeMeCo community; test: z-score of subpopulation abundance vs DMSO median, subpopulation auxotrophic for HLUM; higher = larger share of this subpopulation than in DMSO controls; conditions: 10 µM; 24 h; SM minimal medium; subpopulation (auxotrophy): HLUM
In short: as §1

[17] = system: Saccharomyces cerevisiae BY4741 SeMeCo community; test: z-score of subpopulation abundance vs DMSO median, subpopulation auxotrophic for L; higher = larger share of this subpopulation than in DMSO controls; conditions: 10 µM; 24 h; SM minimal medium; subpopulation (auxotrophy): L
In short: as §1

Row | Compound | mean cell size [1] | z-score of prototroph abundance [2] | z-score of subpopulation abundance [3] | z-score of subpopulation abundance [4] | z-score of subpopulation abundance [5] | z-score of subpopulation abundance [6] | z-score of subpopulation abundance [7] | z-score of subpopulation abundance [8] | z-score of subpopulation abundance [9] | z-score of subpopulation abundance [10] | z-score of subpopulation abundance [11] | z-score of subpopulation abundance [12] | z-score of subpopulation abundance [13] | z-score of subpopulation abundance [14] | z-score of subpopulation abundance [15] | z-score of subpopulation abundance [16] | z-score of subpopulation abundance [17]
1 | N#Cc1ccc(Oc2ccc3c(c2)COB3O)cc1 [Crisaborole (AN2728)] | 12.3 ± 0.19 | -3.53 | -1.21 | 0.49 | 7.63 | 4.21 | 2.61 | 0.93 | 3.15 | -0.21 | 5.69 | 6.18 | 3.78 | 1.2 | 3.54 | 5.38 | –
2 | CC1(C)S[C@@H]2[C@H](NC(=O)Cc3ccccc3)C(=O)N2[C@H]1C(=O)O [Benzylpenicillin potassium] | 12.1 ± 0.18 | -0.27 | -0.08 | 0.62 | -0.83 | 0.51 | 0.02 | -0.39 | -0.05 | -0.02 | -0.23 | 0.89 | 0.2 | 0.17 | 0.72 | 0.88 | –
3 | c1ccc(-c2ccc(C(c3ccccc3)n3ccnc3)cc2)cc1 (stereo not given) [Bifonazole] | 12.65 ± 0.082 | -0.9 | 3.3 | -0.36 | 1.08 | -0.8 | – | -0.61 | – | 0.46 | – | 0.9 | – | 0.21 | 0.94 | 2.46 | -1.29
4 | Cc1onc(-c2c(Cl)cccc2Cl)c1C(=O)N[C@@H]1C(=O)N2[C@@H]1SC(C)(C)[C@@H]2C(=O)O [Dicloxacillin Sodium] | 12.4 ± 0.18 | 0.04 | -0.23 | -0.31 | – | 0.85 | – | -0.31 | -0.23 | -0.45 | – | -0.51 | – | -0.11 | – | 1.07 | 1.32
5 | Nc1nc2c(ncn2COCCO)c(=O)[nH]1 [Aciclovir] | 12.5 ± 0.32 | 0.49 | -0.02 | -0.49 | -0.28 | 0.29 | 0.9 | -0.46 | -0.91 | -0.79 | -0.76 | -0.88 | -0.49 | -1.32 | 0.25 | 0.48 | –
6 | Nc1ccc(/N=N/c2ccccc2)c(N)n1 [Phenazopyridine HCl] | 12.5 ± 0.25 | 2.41 | 0.28 | -2.82 | 1.88 | -2.56 | – | 0.02 | -2.46 | -2.74 | 0.92 | -1.56 | – | – | – | – | 0.42
7 | Cc1nc2n(c(=O)c1CCN1CCC(c3noc4cc(F)ccc34)CC1)CCCC2 [Risperidone] | 12.3 ± 0.18 | -0.99 | -0.08 | 0.56 | – | 0.52 | 0.47 | 0.48 | 0.99 | 0.87 | 0.49 | 0.19 | – | – | 0.14 | – | -0.44
8 | O=C(c1ccccc1)c1ccc2n1CCC2C(=O)O (stereo not given) [Ketorolac tromethamine salt] | 12.3 ± 0.19 | 0.48 | 0.27 | – | 0.35 | -0.75 | – | -0.41 | -0.79 | -0.28 | -0.19 | -0.16 | – | -0.75 | -0.12 | -0.11 | 0.3
9 | O=C1Nc2ccccc2C1=O [Isatin] | 12.3 ± 0.17 | -0.13 | -0.49 | 0.43 | 0.05 | 0.53 | -0.62 | -0.24 | 0.91 | 0.51 | -0.64 | 0.06 | -1.17 | 0.2 | -0.31 | -0.52 | –
10 | Nc1nnc(-c2cccc(Cl)c2Cl)c(N)n1 [Lamotrigine] | 12.37 ± 0.07 | -1.13 | 0.91 | -0.91 | 0.08 | 0.85 | – | 1.25 | -0.39 | 0.01 | 1.44 | 0.23 | – | 0.8 | 1.86 | – | 2.5
11 | c1cnc2cc3c(cc2n1)[C@@H]1CNC[C@H]3C1 [Varenicline Tartrate] | 12.1 ± 0.23 | 0.71 | -0.55 | -0.22 | 0.28 | -0.66 | 0.09 | -0.22 | -0.05 | -0.54 | 0.16 | -0.4 | – | – | -0.39 | 0.16 | -0.32
12 | CN1CCC(=C2c3ccccc3CCc3sccc32)CC1 [Pizotifen Malate] | 12.5 ± 0.16 | 0.02 | 0.26 | -0.76 | – | 0.03 | -0.03 | -0.03 | -0.33 | -0.43 | 0.05 | 0.5 | 0.21 | -0.14 | -0.55 | 0.16 | –
13 | CC[C@H]1OC(=O)[C@H](C)[C@@H](O[C@H]2C[C@@](C)(OC)[C@@H](O)[C@H](C)O2)[C@H](C)[C@@H](O[C@@H]2O[C@H](C)C[C@H](N(C)C)[C@H]2O)[C@](C)(O)C[C@@H](C)CN(C)[C@H](C)[C@@H](O)[C@]1(C)O [Azithromycin] | 12.5 ± 0.14 | -0.03 | -0.81 | -0.41 | -0.15 | 0.14 | 0.27 | -0.55 | 0.02 | -0.55 | -0.27 | -0.06 | 0.46 | 0.11 | 0.31 | 0.36 | –
14 | CCCCCCCCCCCCCCCC[N+](C)(C)C [Cetrimonium Bromide (CTAB)] | 10.8 ± 0.24 | -15.6 | -4.82 | – | 9.21 | 3.88 | – | 10.1 | 12.8 | – | 10.9 | 19.1 | – | – | 20.6 | 29.4 | -1.79
